# Experiments:
# Assay in all cases: PBM binding z-score (relative to random genomic background probes); higher = stronger binding; sequences stand for … in GC…GCGATTGACAGCGTAGAATGAAGG
# [1] = system: FXR:RXRa (NR concentration 270 nM, RXRa partner concentration 90 nM)
# In short: (§1)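 On custom Agilent 4×180K arrays, double-stranded probes with 34-nt variable regions carried direct-repeat seeds, single-nucleotide variants, half-site ablations or random human genomic background. Ligand-free nuclear receptor dimers were applied for 1 h, and binding was read with antibodies against each partner (one per run). Binding z-scores come from regression-normalized fluorescence, with the random background probes as reference.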
# [2] = system: LXRa:RXRa (NR concentration 270 nM, RXRa partner concentration 90 nM)
# In short: as §1
# [3] = system: LXRa homodimer (NR concentration 270 nM)
# In short: as §1
# [4] = system: LXRb:RXRa (NR concentration 270 nM, RXRa partner concentration 90 nM)
# In short: as §1
# [5] = system: LXRb homodimer (NR concentration 270 nM)
# In short: as §1
# [6] = system: PPARa:RXRa (NR concentration 270 nM, RXRa partner concentration 90 nM)
# In short: as §1
# [7] = system: PPARg:RXRa (NR concentration 180 nM, RXRa partner concentration 90 nM)
# In short: as §1
# [8] = system: PPARg:RXRa 270nM:90nM, anti-RXR (NR concentration 270 nM, RXRa partner concentration 90 nM)
# In short: as §1
# [9] = system: PPARg:RXRa 30nM:10nM, anti-RXR (NR concentration 30 nM, RXRa partner concentration 10 nM)
# In short: as §1
# [10] = system: PPARg:RXRa 90nM:30nM, anti-RXR (NR concentration 90 nM, RXRa partner concentration 30 nM)
# In short: as §1
# [11] = system: PPARg:RXRa DBDmut IVT, anti-RXR (DBD mutation: RXRa K156A/R161A, NR concentration 270 nM, RXRa partner concentration 90 nM)
# In short: as §1
# [12] = system: PPARg:RXRa IVT, anti-PPARg (NR concentration 270 nM, RXRa partner concentration 90 nM)
# In short: as §1
# [13] = system: PPARg DBDmut:RXRa IVT, anti-PPARg (DBD mutation: PPARg1 K132A/R137A, NR concentration 270 nM, RXRa partner concentration 90 nM)
# In short: as §1
# [14] = system: PPARg DBDmut IVT, anti-PPARg (DBD mutation: PPARg1 K132A/R137A, NR concentration 270 nM)
# In short: as §1
# [15] = system: PPARg homodimer (NR concentration 180 nM)
# In short: as §1
# [16] = system: PXR:RXRa (NR concentration 270 nM, RXRa partner concentration 90 nM)
# In short: as §1
# [17] = system: PXR homodimer (NR concentration 270 nM)
# In short: as §1
# [18] = system: RARa:RXR (NR concentration 270 nM, RXRa partner concentration 90 nM)
# In short: as §1
# [19] = system: RARa homodimer (NR concentration 270 nM)
# In short: as §1
# [20] = system: RARb:RXRa (NR concentration 270 nM, RXRa partner concentration 90 nM)
# In short: as §1
Sequence,PBM binding z-score [1],PBM binding z-score [2],PBM binding z-score [3],PBM binding z-score [4],PBM binding z-score [5],PBM binding z-score [6],PBM binding z-score [7],PBM binding z-score [8],PBM binding z-score [9],PBM binding z-score [10],PBM binding z-score [11],PBM binding z-score [12],PBM binding z-score [13],PBM binding z-score [14],PBM binding z-score [15],PBM binding z-score [16],PBM binding z-score [17],PBM binding z-score [18],PBM binding z-score [19],PBM binding z-score [20]
CGAACTAGGTCAAGGACCGTGAATCTCCGCACGC,3.28,2.1,-0.026,1.26,-0.781,4.64,7.76,6.89,4.37,6.74,7.68,8.18,4.94,0.945,0.756,0.773,-0.365,1.63,-0.219,3.8
ATATGTAAGTTATCGGGTCATTCAGTTTGCGCAT,2.13,2.33,1.43,2.61,1.02,2.93,1.83,2.22,0.702,1.72,2.89,3.27,1.57,1.8,1.64,3.39,6.97,2.93,1.29,2.05
AGTCAAAGTTCATCTAGGTAACGTAAGATATGCT,6.73,6,5.07,3.62,1.73,4.84,6.6,6.14,3.3,5.53,1.19,3.69,1.19,1.17,3.13,5,7.49,3.72,2,5.01
CCTTACGGGTCAAGGTGATAGCACGGGTGGTACG,5.64,3.5,-0.313,2.67,-0.389,4.8,4.43,4.52,1.62,3.34,1.85,3.49,-0.115,-0.375,1.63,2.89,-0.103,3.84,0.455,4.11
CCTACTGGGCCAAGGTCAGTGATCAGTCAAAGCA,0.749,0.797,0.0206,0.924,-0.982,2.46,2.73,3.3,0.671,2.45,3.15,4.03,0.453,-1.43,1.3,1.14,-0.136,1.75,-0.243,2.89
GCTAGTTGGTCAGTAAAAGGTCATACACCGGTCG,3.17,4.37,5.64,3.93,0.896,4.45,2.95,4.03,2.15,3.55,0.651,2.38,-0.0949,-0.0441,3.01,4.5,1.09,5.05,1.09,3.94
TAGCCTAGGTCATGGGCCAGCATACCACGCGAAC,4.04,3.14,0.0336,2.05,-0.463,3.9,3.38,3.53,1.26,2.69,1.68,3.04,0.798,-0.0378,1.22,1.38,-0.554,2.74,-0.41,3.79
